Activity calls are given as the source filed them.

Assay [1] is described as follows: small molecules captured by biotinylated probe aFSTL3 – biochemical, small-molecule microarray, fluorescence 635/667, stem cell growth factor project, primary screen (AID 1064).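 Also: measures binding of the biotinylated anti-FSTL3 antibody to printed compounds.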 As to conditions: higher = more signal.
Assay [2] in a line: binders from COS7 lysate, DM2A8 probe, primary screen, torsin A project, cell lysate, small-molecule microarray, fluorescence 635/667 (AID 1065). As to conditions: higher = more signal, COS7 lysate expressing mutant human TOR1A.
Assay [3] can be described thus: small molecules captured by biotinylated probe aFGF2 – biochemical, small-molecule microarray, fluorescence 635/667, stem cell growth factor project, primary screen (AID 1067).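 Also: measures binding of biotinylated aFGF2 protein to printed compounds on slides; z-score merges feature fluorescence and signal-to-noise across triplicate slides.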 As to conditions: higher = more signal.
A short description of assay [4]: small molecules captured by biotinylated probe aFGF10 – biochemical, small-molecule microarray, fluorescence 635/667, stem cell growth factor project, primary screen (AID 1071).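 Also: score merges 667 nm spot intensity and signal to noise from triplicate slides.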 The note with it: higher = more signal.
Assay [5] concerns the target Neurogenic locus notch homolog protein 2 (Homo sapiens) (UniProt Q04721). The assay is described as follows: small molecules binding Notch2 protein – biochemical, small-molecule microarray, 635 nm fluorescence, stem cell growth factors, primary screen (AID 1073). The note with it: higher = more signal.
Assay [6] addresses Pro-neuregulin-1, membrane-bound isoform (Homo sapiens) (UniProt Q02297). The assay is described as follows: small molecules binding neuregulin-1 protein – biochemical, small-molecule microarray, fluorescence 635/667, psychiatric disease protein project, primary screen (AID 1075).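 Also: score combines 667 nm spot fluorescence with signal to noise.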 As to conditions: NRG1 binding, 635 nm fluorescence, higher = more signal.
In assay [7] the test system is Neuregulin-1 EGF-like domain. The assay is described as follows: small molecules binding NRG1 EGF domain – biochemical, small-molecule microarray, 635 nm fluorescence, primary screen (AID 1081).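 Also: binding of the protein to compounds printed on small-molecule microarray slides.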 As to conditions: higher = more signal.
The nature of assay [8]: FRG1 expression reporter modulators in myotubes – cell-based, C2C12 myotubes, firefly/Renilla luciferase, luminescence, FRG1 inhibition for FSHD, primary screen (AID 1084). As to conditions: FRG1 promoter luciferase, higher = more signal, called active from +8 up or from −8 down.
Assay [9] can be described thus: small molecules captured by biotinylated probe aFST – biochemical, small-molecule microarray, fluorescence 635/667, stem cell growth factor project, primary screen (AID 1086).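 Also: score merges 667 nm fluorescence with signal-to-noise of each printed compound spot.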 As to conditions: higher = more signal.
Assay [10] is described as follows: binders of probe aHhip on microarray, primary screen, stem cell growth factor project, biochemical, small-molecule microarray, fluorescence 635/667 (AID 1087).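 Also: score merges spot fluorescence at 667nm with spot signal to noise ratio.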 As to conditions: higher = more signal.

Chain of Neurogenic locus notch homolog protein 2 (Homo sapiens) (Q04721 whole entry, looked up, canonical isoform): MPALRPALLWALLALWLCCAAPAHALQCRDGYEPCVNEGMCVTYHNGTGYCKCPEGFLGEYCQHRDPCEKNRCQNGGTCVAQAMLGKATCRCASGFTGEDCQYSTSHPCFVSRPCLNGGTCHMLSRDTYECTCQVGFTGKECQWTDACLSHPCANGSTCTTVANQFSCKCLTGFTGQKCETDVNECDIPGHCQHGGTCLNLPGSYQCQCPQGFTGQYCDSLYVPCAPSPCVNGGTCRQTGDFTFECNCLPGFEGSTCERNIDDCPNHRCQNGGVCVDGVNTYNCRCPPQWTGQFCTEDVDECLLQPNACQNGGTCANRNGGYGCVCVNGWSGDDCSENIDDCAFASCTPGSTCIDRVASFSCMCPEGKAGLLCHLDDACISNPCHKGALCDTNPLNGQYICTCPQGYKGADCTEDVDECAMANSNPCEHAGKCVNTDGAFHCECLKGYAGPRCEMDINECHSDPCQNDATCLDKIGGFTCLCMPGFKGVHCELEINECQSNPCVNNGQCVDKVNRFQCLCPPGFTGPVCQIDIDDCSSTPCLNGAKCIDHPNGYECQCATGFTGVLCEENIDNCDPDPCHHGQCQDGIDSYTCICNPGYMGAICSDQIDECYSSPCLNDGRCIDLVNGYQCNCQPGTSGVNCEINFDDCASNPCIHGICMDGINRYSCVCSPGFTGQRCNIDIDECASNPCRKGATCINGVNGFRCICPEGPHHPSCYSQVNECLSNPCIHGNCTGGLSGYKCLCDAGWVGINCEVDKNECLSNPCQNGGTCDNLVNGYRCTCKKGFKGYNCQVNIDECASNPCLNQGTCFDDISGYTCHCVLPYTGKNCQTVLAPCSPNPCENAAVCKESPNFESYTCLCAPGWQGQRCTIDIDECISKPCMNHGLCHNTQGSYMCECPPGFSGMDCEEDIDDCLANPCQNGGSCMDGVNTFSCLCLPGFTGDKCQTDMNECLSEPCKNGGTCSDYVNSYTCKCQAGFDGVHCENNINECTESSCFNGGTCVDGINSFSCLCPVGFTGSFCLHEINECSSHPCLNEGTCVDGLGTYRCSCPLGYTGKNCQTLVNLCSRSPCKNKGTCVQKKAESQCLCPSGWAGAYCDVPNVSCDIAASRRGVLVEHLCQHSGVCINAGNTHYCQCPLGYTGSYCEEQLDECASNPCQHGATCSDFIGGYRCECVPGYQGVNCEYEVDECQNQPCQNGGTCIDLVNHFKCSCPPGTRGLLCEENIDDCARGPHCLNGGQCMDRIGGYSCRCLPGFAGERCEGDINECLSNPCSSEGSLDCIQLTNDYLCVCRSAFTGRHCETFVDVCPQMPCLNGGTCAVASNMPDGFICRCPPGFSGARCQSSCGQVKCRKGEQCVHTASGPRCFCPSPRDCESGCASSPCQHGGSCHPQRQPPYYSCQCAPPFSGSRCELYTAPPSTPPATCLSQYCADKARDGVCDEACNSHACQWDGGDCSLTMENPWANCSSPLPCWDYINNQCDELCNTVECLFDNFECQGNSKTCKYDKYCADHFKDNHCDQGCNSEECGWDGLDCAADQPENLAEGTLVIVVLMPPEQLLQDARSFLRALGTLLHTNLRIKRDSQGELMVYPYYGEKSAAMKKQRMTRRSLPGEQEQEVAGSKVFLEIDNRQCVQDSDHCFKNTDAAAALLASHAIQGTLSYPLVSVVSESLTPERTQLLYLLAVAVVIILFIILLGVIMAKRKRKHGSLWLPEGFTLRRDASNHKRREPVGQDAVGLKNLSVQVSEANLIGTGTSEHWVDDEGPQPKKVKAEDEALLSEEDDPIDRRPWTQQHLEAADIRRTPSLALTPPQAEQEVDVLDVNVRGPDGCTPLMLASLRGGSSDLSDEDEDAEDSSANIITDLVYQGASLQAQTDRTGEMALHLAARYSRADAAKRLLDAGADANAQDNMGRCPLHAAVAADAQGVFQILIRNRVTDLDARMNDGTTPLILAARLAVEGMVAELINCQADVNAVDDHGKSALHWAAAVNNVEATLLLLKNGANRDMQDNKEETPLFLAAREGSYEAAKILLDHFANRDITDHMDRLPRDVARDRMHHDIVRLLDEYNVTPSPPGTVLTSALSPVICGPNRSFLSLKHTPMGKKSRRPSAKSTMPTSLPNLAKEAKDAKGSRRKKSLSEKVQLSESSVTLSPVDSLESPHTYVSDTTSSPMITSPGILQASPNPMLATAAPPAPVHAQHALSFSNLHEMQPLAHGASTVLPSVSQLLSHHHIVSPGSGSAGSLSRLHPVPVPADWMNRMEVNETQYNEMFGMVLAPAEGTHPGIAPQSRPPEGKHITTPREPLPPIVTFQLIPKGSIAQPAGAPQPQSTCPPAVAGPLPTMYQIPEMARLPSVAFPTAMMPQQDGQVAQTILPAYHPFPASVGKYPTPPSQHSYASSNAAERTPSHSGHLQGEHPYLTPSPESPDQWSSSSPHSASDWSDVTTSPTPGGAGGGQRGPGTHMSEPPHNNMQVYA
Chain of Pro-neuregulin-1, membrane-bound isoform (Homo sapiens) (Q02297 whole entry, looked up, the tested form may be a part, canonical isoform): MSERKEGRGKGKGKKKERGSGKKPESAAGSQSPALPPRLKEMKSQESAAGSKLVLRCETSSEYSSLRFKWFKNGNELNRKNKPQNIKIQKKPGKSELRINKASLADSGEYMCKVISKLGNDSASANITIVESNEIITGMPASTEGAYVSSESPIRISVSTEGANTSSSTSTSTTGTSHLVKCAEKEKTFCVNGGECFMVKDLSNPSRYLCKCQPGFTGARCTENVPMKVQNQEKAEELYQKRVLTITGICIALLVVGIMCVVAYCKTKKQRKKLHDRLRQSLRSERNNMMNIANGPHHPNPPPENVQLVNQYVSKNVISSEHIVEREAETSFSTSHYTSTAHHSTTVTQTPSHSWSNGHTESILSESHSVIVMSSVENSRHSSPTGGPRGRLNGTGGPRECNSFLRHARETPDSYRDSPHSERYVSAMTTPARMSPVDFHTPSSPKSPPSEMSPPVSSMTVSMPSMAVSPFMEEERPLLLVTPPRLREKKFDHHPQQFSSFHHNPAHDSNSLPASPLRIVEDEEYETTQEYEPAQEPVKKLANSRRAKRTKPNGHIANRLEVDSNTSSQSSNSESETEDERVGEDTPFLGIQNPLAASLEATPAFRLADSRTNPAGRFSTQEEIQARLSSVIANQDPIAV

Consider `COc1ccc([Si](C)(C)[C@@H]2[C@@H](CCO)O[C@]3(C(=O)N(Cc4cccc(N5C(=O)c6cccc7cccc5c67)c4)c4ccccc43)[C@H]2C)cc1`, for which the composite z-score is 0.385 in assay [1]; -0.106 in [2]; -0.156 in [3]; 0.691 in assay [4]; -0.314 in assay [5]; 0.779 in [6]. For the same molecule, the values for the composite z-score in [7], in assay [9] and in [10] were 0.966, -0.0576 and -0.236, respectively. Also, the z-score in assay [8] was -0.34 (inactive).

On to `C=C[C@@H](COC(C)=O)NS(=O)(=O)c1ccc(Br)cc1`, for which the composite z-score in assay [1] was -0.35; in assay [2] it was 0.242; in [3], -0.0296; in assay [4], 0.135; in [5], 0.414; in assay [6], 0.0227. The composite z-score in assay [7] is 0.564; in assay [9], 0.111; in [10] it was -0.0672. Further, the z-score in [8] was 1.39 (inactive).

For `C=CCC(OC(C)=O)[C@@H]1[C@@H](N(Cc2ccc(-c3ccccc3)cc2)C(=O)c2cccc3ccccc23)c2cc(OCCCO)ccc2N1C(=O)Cc1ccc2ccccc2c1` (stereo not given in full), the composite z-score in [1] was -0.144; in assay [2], 0.407; in [3], -0.0445; in assay [4], 0.237; in assay [5] it was -0.101; in assay [6] it was -0.278. In addition, the composite z-score in assay [7] is -0.621; in assay [9], -0.0377; in [10] it was 0.154. The z-score in assay [8] was -0.873 (inactive).

For the molecule `O=C1NC(=O)C2C1C=CC(C(O)c1ccc3c(c1)OCO3)N2Nc1ccccn1` (stereo not given), the composite z-score in assay [1] was -0.0049; in assay [2] it was 0.0415; in assay [3] it was 0.271; in assay [4], 0.204; in assay [5], 0.994; in assay [6], 1.91. In addition, the composite z-score in assay [7] was found to be 1.16; in [9] it was 0.364; in [10], 0.0274. Also, the z-score in assay [8] was -0.653 (inactive).

Turning to `CCCCN1CC=CC23O[C@@H]4C=CCOC(=O)[C@@H]4[C@H]2C(=O)N(C(C)CO)[C@@H]3C1=O` (stereo not given in full), the composite z-score in assay [1] is 0.762; in [2] it was -0.665; in [3], -0.187; in assay [4], -0.174; in [5], -1.03; in assay [6], 1.7. Further, the composite z-score was 0.745 in assay [7], -0.0725 in [9] and -0.189 in assay [10]. The z-score in assay [8] was 1.66 (inactive).

In the case of `COc1cc(CO)cc(I)c1O[C@H]1C=C(C(=O)NCCO)C[C@@H](N(CC2CCCCC2)C(=O)c2ccc(C(F)(F)F)cc2)[C@@H]1O`, the composite z-score was -0.356 in assay [1]; 0.0668 in assay [2]; -0.101 in assay [3]; 0.268 in [4]; 0.546 in assay [5]; 0.115 in assay [6]. For the same molecule, the composite z-score in assay [7] turned out to be 1.02; in assay [9], 0.0701; in assay [10], 0.12. Further, the z-score in assay [8] was -1.85 (inactive).

As for `COc1ccc([Si](C)(C)[C@H]2[C@H](CC(=O)N3Cc4ccccc4C[C@H]3CO)O[C@@]3(C(=O)N(Cc4cccc(N5CCCCC5=O)c4)c4ccccc43)[C@@H]2C)cc1`, the composite z-score amounted to 0.0111 in [1]; 0.576 in assay [2]; 0.085 in [3]; 0.36 in assay [4]; 0.246 in [5]; 0.175 in assay [6]. Moreover, the results for the composite z-score in assay [7], in [9] and in assay [10] were 1.2, 0.342 and 0.0274, respectively. Besides, the z-score in [8] is -2.09 (inactive).

Regarding `CO[C@H]1O[C@H](CO)[C@@H](OC(=O)Nc2ccc(Oc3ccccc3)cc2)[C@H](OC(=O)Nc2ccccc2-c2ccccc2)[C@@H]1OC(=O)Nc1ccccc1-c1ccccc1`, the composite z-score was 0.531 in [1]; 1.21 in assay [2]; 0.0325 in assay [3]; 1.02 in assay [4]; 1.57 in assay [5]; 1.59 in assay [6]. For the same molecule, the composite z-score in [7] is 1.18; in [9] it was 1.03; in assay [10], -0.121. For the same molecule, the z-score in assay [8] is 1.17 (inactive).

For the molecule `C=C[C@@H](C)[C@H](OC(=O)Nc1ccc(SC)cc1)c1ccc(OCCO)cc1`, the composite z-score was 0.342 in [1]; -0.272 in assay [2]; -0.215 in [3]; -0.542 in assay [4]; -0.713 in assay [5]; 1.8 in assay [6]. Besides, the composite z-score in [7] is 1.22; in [9] it was -0.375; in [10] it was -0.0538. Moreover, in assay [8], the z-score is 6.28 (inactive).

With `COc1cc(OC)c(C(O)C2C=CC3C(=O)N(c4ccccc4)C(=O)C3N2Nc2ccc(C#N)cc2)cc1Br` (stereo not given), the composite z-score in assay [1] was 1.03; in assay [2], -0.223; in assay [3] it was 0.353; in assay [4] it was 1.17; in [5], 1.31; in assay [6], 1.75. The values for the composite z-score in [7], in assay [9] and in [10] were 1.34, 1.73 and 0.219, respectively. Moreover, in [8], the z-score was -0.647 (inactive).

In the case of `C[N+](C)(C)CCCC[C@@H]1NC(=O)[C@@H]2C[C@H](C(=O)O)[C@H](c3ccc(O)cc3)N2C1=O`, the composite z-score in assay [1] is 1.26; in [2], -0.752; in assay [3], -0.119; in [4], -0.695; in assay [5] it was -1.77; in assay [6], -0.0673. Further, the composite z-score in assay [7] was -0.118; in [9], -0.639; in assay [10], -0.137. Also, the z-score in [8] was 0.0902 (inactive).

As for `COc1ccc([Si](C)(C)[C@H]2[C@H](CCO)O[C@@]3(C(=O)N(Cc4cccc(N5CCCCC5=O)c4)c4ccccc43)[C@@H]2C)cc1`, the composite z-score in [1] was -0.337; in assay [2], 0.154; in assay [3], -0.081; in [4], 0.375; in [5], 0.87; in [6] it was 0.652. Further, the composite z-score was 1.2 in assay [7], 0.327 in [9] and 0.176 in assay [10]. Besides, the z-score in assay [8] is -2.32 (inactive).

For `NC(N)=NCc1cn(CCc2c[nH]c3ccccc23)nn1`, the composite z-score is -0.711 in [1]; 0.348 in assay [2]; -0.121 in [3]; 0.536 in assay [4]; 0.348 in assay [5]; 0.499 in [6]. For the same molecule, the composite z-score in [7] was found to be 0.992; in assay [9], 0.225; in assay [10] it was 0.132. Further, in [8], the z-score was 0.512 (inactive).

The record behind these values is PubChem BioAssay.
